Results filed as inconclusive are left out. Activity calls are given as the source filed them. Calls follow the shape of the dose curve; as a rule, active = well fitted activation curve with a large enough effect; inconclusive = small, poorly fitted or top-dose-only effect, or another doubt; inactive = no such curve, though single readings can be large or run the other way.
target: Rap guanine nucleotide exchange factor 3 (Homo sapiens) (UniProt O95398); experiment: Counterscreen qHTS for agonist of cAMP-regulated guanine nucleotide exchange factor 3 (EPAC1) (AID 1645889); settings: EPAC1 Rap1B-BODIPY-GDP exchange, fluorescence; series mostly up to 154 µM; activation: at the top concentration; also: nearly all actives have a fitted effect of over 40% in size; as to activation: % of control where 0% means no effect
Description: Assay Provider (PI): Xiaodong Cheng Ph.D. The University of Texas Medical Branch, […], TX MLPCN Grant: NS066510 In multi-cellular eukaryotic organisms, the effects of cAMP are transduced by two ubiquitously-expressed intracellular cAMP receptors, the classic protein kinase A/cAMP-dependent protein kinase (PKA/cAPK) and the more recently discovered exchange protein directly activated by cAMP/cAMP-regulated guanine nucleotide exchange factor (EPAC/cAMP-GEF). Both PKA and EPAC are ubiquitously expressed in all tissues, and an increase in intracellular cAMP levels will lead to the activation of both PKA and EPAC. Therefore, careful dissections of the individual role and relative contribution of EPAC and PKA within the overall cAMP signaling in various model systems are critical for further elucidating the mechanism of cAMP signaling. To date no EPAC-specific antagonists and agonist, as well as isoform-specific agonists have been reported, and developing EPAC-specific pharmacological probes to determine the physiological functions that EPAC play in the overall cAMP-mediated signaling remains a major challenge within the research field. Furthermore, identified regulators of EPAC may lead to new mechanism-based therapeutic strategies specifically targeting the EPAC / cAMP-signaling components as EPAC has been implicated to play important roles in major human pathological conditions such as diabetes, heart disease, and cancer. This qHTS will be used to screen the Molecular Libraries Small Molecule Repository (MLSMR) as a concentration-titration series using the NCGC unique quantitative screening (qHTS) platform to find activators for EPAC1. In addition, this assay will also be used as a counterscreen for the EPAC2 qHTS. This fluorescent based assay is developed and validated for EPAC1 that measures exchange using EPAC effector Rap1 complex with BODIPY-GDP, a GDP analog with a tethered fluorophores. Activators are identified by monitoring the change in fluorescence signal as the exchanged free BODIPY-GDP has a reduced fluorescence compared to Rap1-bound BODIPY-GDP. Increase in signal (activation) is the desired outcome for the EPAC1 agonist while no activity in this assay is desired for the EPAC2 agonist counterscreen. Reference: [1] de Rooij, J., Zwartkruis, F. J., Verheijen, M. H., Cool, R. H., Nijman, S. M., Wittinghofer, A., and Bos, J.L. (1998) Nature 396, 474-477. Kawasaki, H., Springett, G. M., Mochizuki, N., Toki, S., Nakaya, M., Matsuda, M., Housman, D. E., and Graybiel, A. M. (1998) Science 282, 2275-2279.
EPAC1 Counterscreen PROTOCOL TABLE SEQUENCE No. (e.g., 1, 2, 3, etc.); […] (e.g., Cells, Incubation, Reagent, etc.); VALUE and DESCRIPTION. 1. Reagent. 3 uL. [1x] 250 nM Rap1B-BODIPY-GDP, and 50 uM GDP. 2a. Compound. 23 nL. Control 6,572 uM cAMP (working concentration). 2b, 2c. Compound. 23 nL. Control activator and inhibitor; 234 - 30,000 uM cAMP and 16.4 - 10,000 uM. 2d. Compound. 46 nL. MLSMR follow-up library; 0.64 - 10,000 uM. 3. Time. 15 sec, 1000rpm. Centrifuge. 4. Time. 5 min. Incubation at room temperature. 5. Detector. Fluorescence. (Read 1), Ex/Em = 480 nm / 540 nm. 6. Time. 30 min. Incubation at room temperature. 7. Detector. Fluorescence. (Read 2), Ex/Em = 480 nm/ 540 nm. 8. Reagent. 1uL. Dispense either [4x] 10 uM cAMP or buffer. 9. Time. 15 sec, 1000 rpm. Centrifuge. 10. Time. 5 min. Incubation at room temperature. 11. Detector. Fluorescence. (Read 3), Ex/Em = 480 nm / 540 nm. 12. Time. 30 min. Incubation at room temperature. 13. Detector. Fluorescence. (Read 4), Ex/Em = 480 nm / 540 nm. NOTES (numbers refer to Sequence numbers above; values are from representative experiments) 1. Medium-binding black solid-bottom Greiner plates (789176-F). Dispense 3 uL of [1x] 250 nM Rap1B-BODIPY-GDP, and 50 uM GDP into columns 1 to 48. 2a. Control compound cAMP (6,572 uM, column 3, rows 1 to 32) single pin-transferred for a [final] of 50 uM. 2b. […]
Potency is read from the fitted curve at half-maximal effect.

Structure (SMILES) | activation | Potency
COc1ccc(C(=O)C2CN(C)CC2c2ccc(Cl)cc2)cc1 (stereo not given) | 27.2% [at 30.8 µM] (inactive) | 
O=C1Nc2ccccc2/C1=C/c1nc2ccccc2c(=O)n1-c1ccc(O)cc1 | 1.32% [at 30.8 µM] (inactive) | 
COc1ccc(OCC(=O)N2CCN(CC3CC4C=CC3C4)CC2)cc1 (stereo not given) | 5.29% [at 30.8 µM] (inactive) | 
O=[N+]([O-])c1ccc(N2CCOCC2)c2c1no[n+]2[O-] | -72.6% (inactive) | 
Clc1cc(Cl)c(-c2cc(Cl)c(Cl)cc2Cl)cc1Cl | 19.4% (inactive) | 
CN1CC[C@@]2(C)c3cc(O)ccc3N(C)[C@@H]12 |  | 5.62 µM (active)
CCOC(=O)c1c(-c2ccccc2)oc2ccc(OC(=O)N(C)C)cc12 | -12.5% (inactive) | 
Nc1c(C(=O)NCc2ccco2)c2nc3ccccc3nc2n1Cc1ccc(F)cc1 | 21.6% (inactive) | 
NC(=O)c1ccc(N=Cc2c(O)n(Cc3ccco3)c(=O)[nH]c2=O)cc1 | 15.9% (inactive) | 
Cn1cccc1/C=C1\C(=O)NC(=O)N(Cc2ccccc2Cl)C1=O | 10% (inactive) | 
Nc1ccc2ccc3cccc[n+]3c2c1 |  | 39.8 µM (active)
CC(C)C/C(=N/O)c1cn(C)c2ccccc12 | 2.7% (inactive) | 
Nc1c2c(nc3sc4c(c13)CCCC4)CCCC2 | 3.23% [at 30.8 µM] (inactive) | 
O=c1cc(C(F)(F)F)c2cc3c4c(c2o1)CCCN4CCC3 |  | 50.1 µM (active)
CCc1nc2ccccc2c(=O)n1-c1ccccc1OC | 17.6% (inactive) | 
O=C(c1ccco1)c1cn(Cc2ccccc2)c2ccccc12 | 28.9% (inactive) | 
CCCCn1c(O)c(C=NCCN2CCCCC2)c(=O)[nH]c1=O | -3.38% (inactive) | 
Cc1ccccc1OCC(=O)N1CCN(CCc2ccccn2)CC1 | 16.3% (inactive) | 
CCOC(=O)[C@]12Cc3ccccc3[C@H]1N(Cc1ccccc1)C(=O)c1cc(OC)ccc12 | 20.9% [at 30.8 µM] (inactive) | 
Cc1oc(-c2ccccc2)nc1CN1C(=O)CN=C(c2ccccc2)c2ccccc21 | 28.8% [at 30.8 µM] (inactive) | 

Structure (SMILES) | activation | Potency
O=c1[nH]c(=S)n(-c2ccccc2F)c(O)c1C=Nc1ccc(N2CCOCC2)cc1 | 32% [at 30.8 µM] (inactive) | 
O=C1NCN(c2ccccc2)C12CCN(C(c1cc3ccccc3o1)c1nnnn1C1CCCCC1)CC2 (stereo not given) | 4.05% (inactive) | 
CN1C(=O)/C(=C/c2cccn2-c2ccc3ccccc3c2)C(=O)NC1=S | 22.5% (inactive) | 
COC1C(OC(=O)c2ccc(C)[nH]2)C(O)C(Oc2ccc3c(O)c(NC(=O)c4ccc(O)c(CC=C(C)C)c4)c(=O)oc3c2Cl)OC1(C)C (stereo not given) | -24.9% (inactive) | 
COc1ccc(N2C(=O)NC(=O)/C(=C/c3ccc([N+](=O)[O-])s3)C2=O)cc1 | 23.4% (inactive) | 
CC(=O)C1C2c3ccccc3OC1(C)N=c1s/c(=C/c3cn(C)nc3C)c(=O)n12 (stereo not given) | -2.76% (inactive) | 
O=C(c1cc(-c2ccc(Cl)cc2)n(-c2ccc(Cl)cc2Cl)n1)N1CCOCC1 | 20.3% (inactive) | 
O=C1NC(=O)N(CCc2ccc(F)cc2)C(=O)/C1=C/c1ccco1 | 10.6% [at 30.8 µM] (inactive) | 
CC1=C(O)C(=O)C=C2C1=CC=C1C2(C)CCC2(C)C3CC(C)(C(=O)O)CCC3(C)CCC12C (stereo not given) | 5.94% (inactive) | 
O=C1NC(=O)N(Cc2ccc(F)cc2)C(=O)/C1=C\C=C\c1ccco1 | 7.61% [at 30.8 µM] (inactive) | 
CC[C@@H]1c2ccccc2[C@@H]2CC[C@H]1N2c1ccccc1 | -4.47% [at 30.8 µM] (inactive) | 
COP(=O)(/C=C(\Cl)c1ccccc1)/C=C(\Cl)c1ccccc1 | 13% (inactive) | 
CCCCN1C(=O)/C(=C\c2ccco2)C(=O)N(CCc2ccccc2)C1=O | 15.6% (inactive) | 
Cc1ccc(N2C(=O)NC(=O)/C(=C\C=C\c3ccco3)C2=O)cc1C | 15.5% (inactive) | 
COc1ccc(N2C(=O)/C(=C/C=C/c3ccccc3[N+](=O)[O-])C(=O)NC2=S)cc1 | 4.75% [at 30.8 µM] (inactive) | 
CCn1nc(/C=C/c2ccccc2)nc2c(=O)n(C)c(=O)nc1-2 | 2.03% (inactive) | 
O=C1NC(=O)N(Cc2ccccc2)C(=O)/C1=C\c1ccco1 | 12.3% [at 30.8 µM] (inactive) | 
O=[N+]([O-])c1ccc(N2CCCCCC2)c2nonc12 |  | 25.1 µM (active)
CC(C)c1ccc(C(c2c(O)c3ccccc3oc2=O)c2c(O)c3ccccc3oc2=O)cc1 | 6.87% (inactive) | 
Cc1ccc(-n2c(O)c(/C=C/C=Nc3ccccc3)c(=O)[nH]c2=O)cc1 |  | 44.7 µM (active)
